From PubChem
Sampled rows, rich in hits. Any-hit rate of the full collection: about 3.9%.
GDH-TPI counter = GDH-TPI coupled enzyme inhibition counter-screen; GDH-TPI coupled enzyme counterscreen, NADH absorbance; inhibition, % at 4.8 µM; actives 1.2% (n = 360,000);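 also: 0% = DMSO wells and 100% = wells lacking the enzyme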
FBA Mtb inh = Mtb fructose-bisphosphate aldolase inhibition; P9WQA3; inhibition, % at 1 µM; AID 588726; actives 2.3% (n = 360,000); purified M. tuberculosis FBA, fluorescence read-out; in the data active = inhibition above about 27%;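 also: 0% = vehicle and 100% = reference inhibitor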
Target sequence (P9WQA3 whole entry, looked up): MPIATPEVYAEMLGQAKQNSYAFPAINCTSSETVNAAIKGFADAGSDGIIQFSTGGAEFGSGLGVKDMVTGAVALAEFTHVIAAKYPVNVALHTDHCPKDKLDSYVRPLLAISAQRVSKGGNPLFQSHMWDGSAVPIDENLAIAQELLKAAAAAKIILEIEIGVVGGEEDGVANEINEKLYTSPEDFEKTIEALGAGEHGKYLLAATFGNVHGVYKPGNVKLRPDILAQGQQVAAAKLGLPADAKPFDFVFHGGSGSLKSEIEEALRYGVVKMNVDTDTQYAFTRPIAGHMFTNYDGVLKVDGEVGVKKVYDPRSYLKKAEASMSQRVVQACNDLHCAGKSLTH
BH1578 lux ind = induces V. cholerae light production without autoinducers. actives 0.16% (n = 350,000). V. cholerae BH1578 lux reporter, luminescence, 6 h. activation, % at 18.7 µM. AID 588436; in the data active = activation mostly above about 9.7%, no sharp cut-off
CCHF vOTU inh = CCHFV vOTU protease inhibition. AID 651958. actives 0.55% (n = 370,000). Pep-AMC fluorescence. inhibition, % at 11.5 µM; also: 0% = vehicle wells with enzyme and 100% = no enzyme wells
Starred values were filed as active, the others as inactive; i = inactive; / = not tested or not shown; + = active, no number. Rule as the data show it, unless noted: active = inhibition above about 30%; inactive = the rest.

SMILES	GDH-TPI counter	FBA Mtb inh	BH1578 lux ind	CCHF vOTU inh
Cc1ccc([C@H]2C(C(=O)O)=CC[C@@H](c3cccc(Cl)c3)N2S(=O)(=O)c2ccc(C)cc2)cc1	-2.1	-1.5	i	7.2
Cc1ccc(-c2cc(C(=O)N3CCCC3)c3ccccc3n2)s1	17.8	+	i	-304.8
Cc1ccccc1-n1c(O)c(/C=N/NC(=O)c2ccccc2O)c(=O)[nH]c1=S	31.1*	4.8	-0.3	7.5
CN(C)c1ccc(/C=N/NC(=S)NCc2ccccc2)cc1	32.3*	23.7	i	-13.9
Cc1ccnc(S(=O)(=O)Cc2ccc([N+](=O)[O-])cc2)n1	-10.8	0.7	0.6	-3.5
CCC(NC(=O)OCc1ccccc1)C(=O)Oc1ccc2ccc(=O)oc2c1 (stereo not drawn)	20.2	+	1.5	-358.9
COC(=O)c1ccc2nc(C3CCCCC3)c3c(c2c1)CCC3	-1.4	2.3	i	-4.7
CN(C)c1ccc(C2N(c3ccc(F)cc3)C(=O)C3CCCN32)cc1 (stereo not drawn)	39.6*	-1.4	-0.9	12.4
Cc1nc2ccc(NC(=O)c3ccco3)cc2nc1C	1.6	5.8	i	0.0
c1cncc(Nc2c3ccccc3nc3ccccc23)c1	9.5	40.2*	0.6	-31.1
Cc1c(C)c2c(OCC(=O)N3CCC(C(=O)O)CC3)cc3c(c2oc1=O)CCC(C)(C)O3	36.3*	+	-0.6	/
Cc1c(C(=O)N2CCCCC2)sc(NC(=O)c2ccco2)c1C#N	40.1*	-2.3	/	3.5
CCc1c(C)c(C#N)c2nc3ccccc3n2c1NCCCN(C)C	7.1	3.4	i	7.0
CCCCOCCCNC(=O)C[C@H]1C[C@@]2(C(=O)OC)C(=C[C@H](C(C)C)O[C@@H]2C2CC2)N(Cc2ccco2)C1=O	/	/	/	10.2
CCCC(=O)Nc1cccc(NC(=O)c2cccc([N+](=O)[O-])c2C)c1	11.1	-0.6	-0.3	-18.1
O=C(OCC(=O)N1CCOCC1)c1ccc(O)cc1	14.1	+	-0.3	-21.4
Cc1cccc(C(=O)Nc2ncc(CN3CCOCC3)s2)c1	-5.0	1.4	i	-0.2
CC(C)(C)OC(=O)N(CCc1ccccc1)Cc1cccc(OCc2cccc(NC(=O)C3CCC3)c2)c1	5.7	-3.0	i	13.4
O=C(NC1CCSc2ccccc21)c1ccc(F)c(S(=O)(=O)N2CCOCC2)c1 (stereo not drawn)	14.5	3.9	-0.2	13.6
O=C(Nc1cccc(F)c1)c1c(O)c2ccccc2[nH]c1=O	32.0*	1.3	-0.6	-8.3
CC(C#N)Sc1ncnc2sc3c(c12)CCC3 (stereo not drawn)	-6.5	-2.3	-0.5	-1.7
COc1ccc(-c2cc(C(F)(F)F)nc(SCC(N)=O)n2)cc1	14.3	114.2*	i	-66.3
Cc1nc2nc(-c3cccnc3)nn2c(C)c1Cl	-3.1	-6.3	i	-1.2
N#CCC(=O)NCCCOC(=O)Nc1ccc(Cl)c(Cl)c1	9.4	0.6	i	3.5
Oc1ccc(CN2CCCCC2)c2cccnc12	-3.3	-3.9	-0.4	-20.5
SMILES	GDH-TPI counter	FBA Mtb inh	BH1578 lux ind	CCHF vOTU inh
COc1ccc(-c2nsc(C(=O)N(c3ccc(F)cc3)C(C(=O)NC3CCCC3)c3ccc(OC)cc3)c2N)cc1 (stereo not drawn)	31.1*	-0.5	5.9	-2.6
Cc1cc(=O)oc2c(C(=O)/C=C/c3ccccc3)c(O)ccc12	1.7	7.6	i	0.8
COCCn1c(-c2ccccc2)nc(=S)c2c1CC(C)(C)OC2	36.9*	-3.1	-0.4	13.4
CCOC(=O)CSc1nc2sc3c(c2c(=O)n1C1CCCCC1)CCN(C)C3	39.2*	20.5	-0.6	-42.7
CCC(C)NC(=O)c1cc2c(=O)n3ccccc3nc2s1 (stereo not drawn)	17.1	+	i	-266.1
Cc1nc(NS(=O)(=O)c2ccccc2)sc1C(=O)N/N=C/c1ccccc1	46.8*	4.5	-0.4	14.4
COC(=O)c1ccc2c(C)c(C3(O)CCCCC3)[nH]c2c1	16.8	+	i	-215.0
Cc1cc(-c2csc3nc[nH]c(=S)c23)cc(C)c1C	40.2*	2.8	-0.5	11.6
C[C@@H]1C(c2cccc(Cl)c2)=NN(c2ccc(Br)cc2)[C@H]1C(=O)N1CCOC1=O	16.0	55.7*	0.7	/
C/C(=N/NC(=O)c1ccncc1)c1cc2ccc(O)cc2oc1=O	10.3	+	i	-297.6
CCOC(=O)C(=Nc1ccccc1)NO	2.3	0.1	1.4	12.5
O=C(NNC(=O)c1ccccc1O)c1ccc(Cl)cc1	24.1	1.4	-0.3	3.4
COc1cc(/C=N/n2cnnc2-n2nc(C)cc2C)cc([N+](=O)[O-])c1O	38.0*	-11.1	-0.2	25.6
COc1cc2cc(C)c(SCC(=O)N3CCN(C(=O)c4ccco4)CC3)nc2cc1OC	44.3*	10.4	0.4	8.3
CN(C(=O)COC(=O)c1cc2ccccc2cc1O)C1CCCCC1	6.7	-0.6	i	11.1
CCOC(=O)c1c[nH]n(-c2ccccc2)c1=O	-5.2	2.1	i	-4.8
O=C(CCNc1n[nH]c(=O)[nH]c1=O)N/N=C/c1ccc(Cl)cc1	9.6	2.5	-0.3	7.9
CN(C)c1ccc(/C=N/NC(=O)CSc2ccccn2)cc1	60.0*	1.5	i	10.8
CC(=O)C1C2c3ccccc3OC1(C)N=c1s/c(=C/c3cn(C)nc3C)c(=O)n12 (stereo not drawn)	35.6*	0.9	i	16.0
CN(c1ccccc1)c1ccc(/C=N/NC(=O)CC#N)cc1	31.3*	8.6	-0.3	7.5
COc1ccccc1N1C(=O)S/C(=C\c2ccc(C)s2)C1=O	34.3*	2.3	1.0	-4.6
O=C(CCN1C(=O)S/C(=C\c2ccccc2)C1=O)NC1CCS(=O)(=O)C1 (stereo not drawn)	35.9*	-2.8	i	13.9
CCCc1cc(=O)oc2c3c(cc(OCC(=O)N4CCC[C@H]4C(=O)O)c12)OC(C)(C)CC3	25.5	+	-0.6	-175.3
C=CCN1C(=O)S/C(=C/c2ccsc2)C1=O	23.4	-0.5	-0.3	1.1
Cc1cc(=O)c2c(N(C)C)cccc2[nH]1	15.0	+	i	-321.9
SMILES	GDH-TPI counter	FBA Mtb inh	BH1578 lux ind	CCHF vOTU inh
O=C(CSc1nnc(COc2ccc(Cl)cc2)o1)N(c1ccccc1)C1CCS(=O)(=O)C1 (stereo not drawn)	0.0	0.1	0.0	1.5
CN1C(=O)C(=Cc2ccccc2Oc2ccc(Cl)cc2)C(=O)N(C)C1=O	2.0	130.8*	i	3.1
Oc1ccc(/C=N/Nc2ncnc3c2ncn3Cc2ccccc2)cc1O	22.3	-3.1	-0.3	2.0
O=C(Oc1c(Br)cc(Br)c2cccnc12)N1CCCCC1	-0.3	-0.9	-0.1	-8.5
CC(C)[C@@H]1O[C@H](CCc2ccccc2)CC2=C1C(=O)OC(C)(C)O2	/	/	/	10.4
Clc1ccc(-c2cc3ccccc3[nH]2)cc1	3.7	13.6	i	-16.3
CC1(C)Cc2ccccc2C(/C(=N\Nc2cccc(Cl)c2)C(N)=O)=N1	9.2	-5.6	-4.2	2.6
COc1ccc(-c2cc(C(F)(F)F)nc(SCC(=O)NCc3cnn(C)c3C)n2)cc1OC	25.9	4.0	-0.6	10.2
COc1ccc(O)c(C(=O)CC(=O)c2cccnc2)c1	18.5	114.9*	-0.8	-60.6
Clc1ccc2c(NCc3cccs3)ncnc2c1	6.0	1.3	i	4.4
CC1(C)OC(c2ccccc2)=C/C(=C\C=N\NC(=O)c2ccncc2)O1	33.2*	-1.8	i	5.4
CCOc1ccc(C(=O)NCc2ccccc2OC)cc1	10.7	3.1	-0.8	-20.9
C=C1CC(COc2ccc3c(C)c(Cl)c(=O)oc3c2)(c2ccccc2)OC1=O (stereo not drawn)	19.0	121.3*	i	-26.9
